According to PubChem BioAssay (NCI):
“And” between values parts separate entries of the source, which are not always exact repeats. Identical values can stand only once. Compounds without any hit were thinned out: in the full panel of roughly 83,000, 20% have a hit.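 Negative percent growth values reflect cell death: -40 means 40% of the cells present at the start died, and -100 means all died.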 Values without a mark were called inactive. The source made the active and inactive calls.

tested on: HL-60(TB) leukemia; assay: NCI-60 one-dose screen, 48 h (100 = growth as untreated, 0 = no growth, -100 = all killed); details: 10 µM
Description: Growth inhibition of the HL-60(TB) human tumor cell line is measured as a screen for anti-cancer activity. Cells are grown in 96 well plates and exposed to the test compound for 48 hours. Compounds are tested at a single concentration, which is 10^-5 M for most compounds. The reported endpoint is percent growth (GI% or GIPRCNT), where numbers from 0 - 100% represent growth inhibition, and numbers from -100% - 0 represent cell death. For example, a value of 40 represents 60% growth inhibition. A value of 0 means no net growth occurred over the course of the experiment. A value of -40 indicates 40% of cells at the beginning of the experiment died by the end of the experiment. A value of -100 means all cells are dead at the end of the experiment.
NCI-60 Human Tumor Cell Lines Screen was performed using the standard one-dose NCI protocol, which is described in more detail at https://dtp.cancer.gov/discovery_development/nci-60/default.htm.
Compounds with GIPRCNT values below 10 were considered active. Activity score was based on GIPRCNT using the following formula: […]
Score is 0 for GIPRCNT values of 100 or above, 50 for GIPRCNT values of 0, and 100 for GIPRCNT values of -100.

SMILES	growth
Cc1[nH]c(-c2nc3ccccc3[nH]2)c(C)c1C(=O)NC(C)C1CCCCC1 (stereo not given)	98.3%

same assay, conditions: 10 µM unless noted

SMILES	growth
N#Cc1c(-c2ccc(Cl)cc2)cc(-c2cc3ccccc3o2)nc1SCC(=O)c1ccc(Cl)cc1	123%
COc1ccc(-c2nc3ccc4[nH]ncc4c3c3c2CCCC3)cc1B(O)O	64.6%
Cc1cc(=O)n(Nc2ccccc2)c(O)c1C#N	90.3%
CC1=Nc2cnc(Nc3ccc(OCCN4CCCCC4)cc3)nc2Nc2ccccc21	65.1%
Cc1cc2nc3ccc(=[N+](C)C)cc-3sc2cc1N	-50.3% (active) and -34.8% (active)
O=C(CO)C(O)C(O)C(O)C(O)CO (stereo not given)	101% and 102%
CCOC(=O)c1c(C)[nH]c(C)c1C=O	71.4%
O=C(Cn1c(=O)sc2ccccc21)NNS(=O)(=O)c1ccccc1[N+](=O)[O-]	94.9%
COc1cc(C2CC(c3ccc(Nc4nc(NCCO)nc(N5CCOCC5)n4)cc3)=NN2c2cc(Cl)cc(Cl)c2)cc(OC)c1OC (stereo not given)	44.9%
N#Cc1nnn(-c2ccc(S(N)(=O)=O)cc2)c1NCC(=O)c1ccccc1	88.4%
Cc1ccc(C(C(N)=O)C(C(N)=O)c2ccccc2)cc1 (stereo not given)	84.7%
Cc1cc(C(C)(C)C)ccc1S	111%
O=S(=O)(NCCCNc1cc(-c2c(-c3cccc(O)c3)nc3sccn23)ccn1)c1cccc(Cl)c1	17.7%
Cc1ccc2nc(-c3c(N)n[nH]c3CCCO)[nH]c(=O)c2c1	108%
CCN1c2ccccc2C(Cl)(c2ccc(N(C)C)cc2)c2ccccc21	14%
O=C(CSc1nc2sc3c(c2c(=O)n1Cc1ccccc1)CCCC3)N1CCN(c2ccccc2)CC1	90.3%
O=C1C=CC(=O)N1c1ccc2ccccc2c1	83.9% and 88.8%
OCCNc1nc(NCCO)nc(Nc2ccc(C3=NN(c4ccc(Cl)cc4)C(c4ccc(Cl)cc4)C3)cc2)n1 (stereo not given)	46.2%
COc1cc2c(cc1-c1c(C)noc1C)ncc1nc(C3CCOCC3)n([C@H](C)COC(F)F)c12	27.5%

SMILES	growth
CC/C=C\C[C@H](O)C/C=C1/C(=O)C=C[C@@H]1C/C=C\CCCC(=O)N(C)C	0.857% (active)
Nc1ncnc2c1ncn2C1CC(O)C(CO)O1 (stereo not given)	79.7% and 95.3%
O=C1CC23OC4ON=C(Br)C4C2C(O)c2ccccc2N13 (stereo not given)	102%
Fc1ccc(CNc2cccc3[nH]c(C(F)(F)F)nc23)cc1	55%
COc1cccc(CCC2CCCN(c3cc(C)nc(N)n3)C2)c1 (stereo not given)	1.26% (active)
O=S(=O)(Nc1ccccc1)C1CCCCC1	97.2% and 106%
CCOC(=O)C(=Cc1ccc(Br)cc1)C(=O)OCC	-41.8% (active)
COc1cc(-c2nn(-c3cccc(NC(=O)CN4CCOCC4)c3)cc2-c2cccnc2)ccc1Cl	84%
Brc1ccc2[nH]cc(-c3nonc3-c3c[nH]c4ccccc34)c2c1	67.3%
O=C(Nc1ccc(C(=O)O)c(O)c1)c1ccccc1	99% and 105%
NC(Cc1c[nH]c2ccccc12)C(=O)O (stereo not given)	108% and 109%
O=C(Nc1ccc(-n2cc(-c3ccncc3)c(-c3ccc(Cl)c(O)c3)n2)cc1)c1cc(C(F)(F)F)cc(C(F)(F)F)c1	52.6%
Cn1cccc1C(=O)C1C(c2cccc([N+](=O)[O-])c2)C2C3CCCCC3CN2C12C(=O)Nc1ccc(Cl)cc12 (stereo not given)	17.8%
CCCCCCCCCC(=O)Oc1ccc(/C(=C(/C)c2ccccc2)c2ccc(OCCN3CCCC3)cc2)cc1	-30.4% (active)
CC1(C)CCC(S(=O)(=O)c2ccc3c(c2)/C(=N\O)c2cc(S(=O)(=O)N4CCC(O)(c5cccc(C(F)(F)F)c5)CC4)ccc2-3)CC1	-67.5% (active)
CC(=O)[C@@H]1CC[C@]2(C(N)=O)CC[C@]3(C)[C@H](CC[C@@H]4[C@@]5(C)CCC(=O)C(C)(C)[C@@H]5CC[C@]43C)[C@@H]12	89.7%
Cc1cc(C(C)(C)c2cc(C)c(O)c(CN(C)C)c2)cc(CN(C)C)c1O	81.1%
Nc1nc(Nc2cc(Cl)cc(Cl)c2)nn1S(=O)(=O)c1ccc2ccccc2c1	88.6%
N#Cc1c(-c2ccc(F)cc2)nc(N=Nc2c(O)[nH]c3ccc(Cl)cc23)nc1N1CCOCC1	73.3%

same assay, conditions: 100 µM

SMILES	growth
Cc1[nH]c(-c2nc3ccccc3[nH]2)c(C)c1C(=O)NC(C)C1CCCCC1 (stereo not given)	-83.4% (active)
